a7 integrin act = integrin-mediated muscular dystrophy alleviation activation; alpha7betagal myoblasts, beta-gal FDG fluorescence, 48 h; Potency, µM (top dose mostly 38.3 µM), usual class: activators; 350,000 tested, 0.064% active; AID 624291; active means well fitted activation curve with a large enough effect; inconclusive means small, poorly fitted or top-dose-only effect; inactive means no such curve, though single readings can be large or run the other way; further: nearly all actives have a fitted effect of over 60% in size
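alpha7betagal+/- myoblasts (passage 13, 250/well) treated 48 h at 37C with compounds at 1:260 dilution of DMSO stock. Lysed, then beta-galactosidase activity read as FDG fluorescence (ex 480/em 540) after 30 min, with pre-read for autofluorescence.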
D3 ag = D3 dopamine receptor (human) agonism; P35462; D3R DiscoveRx beta-arrestin cells, luminescence, 90 min; max activation, %; 410,000 tested, 0.58% active; AID 652048; in the data active means max activation above about 30%
Target sequence (P35462 whole entry, looked up): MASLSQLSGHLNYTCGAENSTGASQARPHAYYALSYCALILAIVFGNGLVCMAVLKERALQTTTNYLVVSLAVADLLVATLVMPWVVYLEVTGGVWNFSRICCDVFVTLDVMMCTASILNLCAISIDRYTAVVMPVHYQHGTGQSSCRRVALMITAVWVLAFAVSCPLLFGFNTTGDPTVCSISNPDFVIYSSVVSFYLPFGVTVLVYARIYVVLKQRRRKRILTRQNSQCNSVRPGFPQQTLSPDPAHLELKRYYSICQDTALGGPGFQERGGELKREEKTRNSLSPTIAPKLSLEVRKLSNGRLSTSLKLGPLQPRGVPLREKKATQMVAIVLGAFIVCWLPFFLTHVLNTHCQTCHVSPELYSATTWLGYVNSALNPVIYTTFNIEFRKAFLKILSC
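Agonist-mode cell screen: cells plated at 1500/well and incubated overnight at 37 °C, then exposed to library compounds for 90 min at 37 °C. Detection reagent was added for 30–60 min at room temperature, and luminescence was read.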
D3 antag = antagonists of human D3 dopamine receptor; D3R cells, DiscoveRx beta-arrestin luminescence, antagonist mode; active compounds read low; max response, negative = inhibition, %; 360,000 tested, 2.5% active; AID 652054; in the data active means max response below about -50%; inconclusive means no clear call, values can overlap the other calls
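Cells expressing the human receptor were seeded at 1500 cells/well, incubated overnight at 37 degrees C in 5% CO2, then exposed to library compounds with dopamine controls for 90 minutes at 37 degrees C before luminescent detection.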
Large screens that a line does not name were inactive. A selection: hits, their analogues and other compounds. The true share with any hit is near 2.9%.

NC(CO)c1csc(Nc2ccc(C(F)(F)F)cn2)n1 (stereo not given)	none (no result: a7 integrin act)
CC1CN(CCCOc2ccccc2[N+](=O)[O-])CC(C)O1 (stereo not given)	D3 antag -59
O=C1c2ccccc2C(=O)N1CCCCc1cn(C[C@H]2CC[C@@H]([C@@H]3CC[C@H](Cn4cc(CCCCN5C(=O)c6ccccc6C5=O)nn4)O3)O2)nn1	D3 ag 51.0
O=C(CCCC(=O)N1CCN(c2ccccc2F)CC1)N1CCN(c2ccccc2F)CC1	none
Cc1ccc(S(=O)(=O)NCCC(=O)NCc2ccccn2)cc1	none
CCCCNc1c(-c2ccc(OC)c(SC(C)CC)c2)nc2cnccn12 (stereo not given)	D3 ag 53
COc1ccc(N2CCN(C(CNC(=O)c3ccco3)c3ccco3)CC2)cc1 (stereo not given)	none
CC(C)(C)NC(=O)CSc1nc(O)cc(=O)[nH]1	none
Cc1cc(Oc2ccccc2)nc(SCC(N)=O)n1	D3 antag -78
Cc1cc(Br)ccc1NC(=O)CNC(=O)Cn1ncc(Cl)c(Cl)c1=O	D3 antag -82.7
O=C(NCc1cccnc1)c1ccc(-c2cccc(Cl)c2Cl)o1	none
Oc1c(Br)cc(Br)cc1C=NCc1ccc(F)cc1	a7 integrin act inconclusive, D3 antag -66.5
CN(C)N=Nc1ccc(S(=O)(=O)N2CCSC2C(=O)O)cc1 (stereo not given)	none
Cc1cc(NS(=O)(=O)c2ccc(NC(=O)Nc3cccc(Cl)c3)cc2)no1	D3 antag -55
Cc1ccc(S(=O)(=O)NNC(=O)CC#N)cc1	none
Cc1ccc2nc(SCC(=O)OCc3ccccc3)nc(=O)n2c1	D3 antag -55
O=C(N/N=C/c1ccc(O)cc1)c1cncc(Br)c1	a7 integrin act inconclusive
CC(NC(=O)Cn1ncc(Cl)c(Cl)c1=O)C12CC3CC(CC(C3)C1)C2 (stereo not given)	D3 antag -77
Cc1oc2cc3oc(=O)cc(C)c3cc2c1C	none
O=S(=O)(/C(=C\c1ccc(C(F)(F)F)cc1)c1nc2ccccc2[nH]1)c1ccccc1	D3 antag -93
Cc1nc2sc(C(c3ccccc3)N3CCN(CCO)CC3)c(O)n2n1 (stereo not given)	none
c1ccc(Nc2nc(N3CCNCC3)nc(N3CCOCC3)n2)cc1	D3 antag -79
COc1ccccc1N1CCN(CCCOc2ccc(F)cc2)CC1	D3 antag -91
COC(=O)Cc1csc(NC(=O)c2ccc3ncsc3c2)n1	none
Nc1ccc2c(c1)N1CCN=C1S2	D3 antag -64.4
O=c1c2ccccc2sc2ccc(Cl)cc12	a7 integrin act inconclusive
Cc1ccsc1C(=O)N1CCC1(C)C(=O)NS(=O)(=O)c1ccccc1 (stereo not given)	none (no result: a7 integrin act)
COc1cc(C(C)=O)ccc1OCC(O)CN1CCN(c2ccccn2)CC1 (stereo not given)	D3 ag 77.9
Cc1nc2c(-c3ccccc3)cnn2c(N2CCOCC2)c1C	none
O=C(Nc1nc2ccc(F)cc2s1)c1ccc([N+](=O)[O-])o1	D3 antag -57.3
CC(C)N(C(=O)CSc1nnc(NC(=O)C2CCC2)s1)C(C)C	a7 integrin act inconclusive
CN(CC(=O)Nc1ccc(F)cc1)CC(=O)N(C)C1(C#N)CCCCC1	none
O=[N+]([O-])c1ccc(N=Nc2ncc[nH]2)cc1	D3 antag -111
COc1cccc(/C=C/C(=O)OCC(=O)Nc2nnc(-c3ccccc3)o2)c1OC	none
COC(=O)c1ccccc1NC(=O)CN1CCN(Cc2ccccc2)CC1	none
COc1ccccc1Nc1c2c(nc3ccc(NC(=O)c4cccc(F)c4)cc13)CCCC2	none (no result: a7 integrin act, D3 antag)
O=[N+]([O-])c1ccccc1C(O)Cc1ccccn1 (stereo not given)	none
COc1ccc(CCN2CC(C(=O)OCC(=O)c3c(N)n(CC(C)C)c(=O)n(C)c3=O)CC2=O)cc1OC (stereo not given)	none
O=C(CSc1ncccn1)N/N=C/c1ccc2c(c1)OCO2	a7 integrin act inconclusive
Cc1cc(C)cc(Nc2cc(C(=O)NCCCN(Cc3ccccc3)C(C)C)c3ccccc3n2)c1	none (no result: a7 integrin act, D3 antag)
COc1ccccc1C(=O)Nc1ccnn1C1CCN(Cc2cc(C)c(C)cc2C)CC1	none
COc1cc(/C=C(\C#N)c2ccccn2)ccc1OCC(=O)Nc1ccc(Br)cc1	none
COc1cc(C(=O)OC(C)CN2CCCC2)cc(OC)c1OC (stereo not given)	none
Cc1ccc(C(=O)COC(=O)CN2C(=O)C3C4C=CC(C4)C3C2=O)cc1[N+](=O)[O-] (stereo not given)	none
CSc1ncc(Cl)c(C(=O)Nc2nc3ccc(F)cc3s2)n1	none (no result: a7 integrin act, D3 antag)
O=C(NC(c1ccccc1)c1cnccn1)C1CCN(Cc2ccc(Cl)c(Cl)c2)CC1 (stereo not given)	D3 antag inconclusive (no result: a7 integrin act)
COc1cc(OC)c2c(-c3ccccc3)cc(=O)oc2c1C(CCN1CCCC(C)C1)c1ccc2c(c1)OCO2 (stereo not given)	D3 antag -70
Cc1ccc(CN2CCC(C)(Oc3ccc(Cl)cc3)C2)cc1 (stereo not given)	D3 antag -94.7 (no result: a7 integrin act)
O=[N+]([O-])c1ccccc1OCCCN1CCOCC1	D3 antag inconclusive
Cc1ccc(C(=O)NC(=S)Nc2cccc(NC(=O)c3ccccc3)c2)cc1[N+](=O)[O-]	D3 antag -67.5
C=CCc1ccccc1OCCNCc1ccccc1	D3 antag -88
O=C(Nc1ccc(Oc2ccc(NC(=O)c3ccco3)c(NC(=O)c3ccco3)c2)cc1)c1ccco1	D3 antag -92.6
CCc1ccc2oc(-c3cccc(NC(=O)c4ccc(N5CCC(C)CC5)c([N+](=O)[O-])c4)c3)nc2c1	none (no result: a7 integrin act, D3 antag)
Cc1cc(C(=O)Nc2ccccc2)c2ccccc2n1	none
C=C1CC(COc2ccc3c(C)c(Cl)c(=O)oc3c2)(c2ccccc2)OC1=O (stereo not given)	D3 antag -99
Cc1nn(C)c(C(=O)Sc2cccc(Cl)c2)c1[N+](=O)[O-]	none
C/C=C(\C)C(=O)NCCN1C2=NC[C@@H](C)N2C[C@@H]1Cc1ccc(OC)cc1	none
Cc1cc(C)n2c(NC3CCCC3)c(-c3cccnc3)nc2n1	none (no result: a7 integrin act)
CCC(C)NC(=O)C(CCSC)NC(=O)c1ccccc1 (stereo not given)	none
CCOCCCNC(=O)C(c1ccc(Cl)cc1)N(Cc1ccc2c(c1)OCO2)C(=O)c1ccccc1O (stereo not given)	none (no result: a7 integrin act, D3 antag)
CC(C)(C)OC(=O)C[C@@H]1C/C=C\C[C@@H](CC(=O)N(CCO)Cc2ccccc2)C(=O)NCCOC1=O	D3 antag -123.4
COc1ccc(C(CNC(=O)c2ccc(F)cc2)N2CCCC2)cc1 (stereo not given)	none (no result: a7 integrin act, D3 antag)
COc1ccc(NCc2cccnc2)cc1	none
CCCCCC(O)C=CC1C(O)CC(O)C1CC=CCCCC(=O)O (stereo not given)	none
Cc1ccc(NC(=O)C2CCN(S(=O)(=O)c3cccc4cccnc34)CC2)nc1	none
Cc1cccc(NC(=O)c2nc[nH]c2C(=O)N[C@@H](Cc2ccccc2)C(=O)OC(C)(C)C)c1	none
COc1cccc(-n2sc3c(c2=S)-c2cc(OC)ccc2NC3(C)C)c1	D3 antag -69
O=C(Nc1ccccc1F)c1cccc(C(=O)Nc2ccccc2F)c1	none
O=C(Nc1ccc(Cl)cc1)Nc1ccc2c(c1)N1CCN=C1S2	a7 integrin act inconclusive

Source: PubChem (National Center for Advancing Translational Sciences (NCATS))
